Assay results: PubChem BioAssay (NCATS)
Records with an inconclusive call do not appear. Active and inactive are the calls of the source. Unless noted, calls come from the whole dose curve; as a rule, active = well fitted curve in the direction sought with a large enough effect; inconclusive = small, poorly fitted or top-dose-only effect, or another doubt; inactive = no such curve, though single readings can be large; an effect the other way counts as inactive or inconclusive.

How the values were obtained:
[1] = molecular target: Lysosomal acid glucosylceramidase (Homo sapiens) (UniProt P04062); assay: Glucocerebrosidase-p2 (AID 348; in the data active = potency below about 10 µM; note: potency is the fitted concentration of half-maximal effect); conditions: purified GBA, blue fluorogenic substrate, 40 min
Sequence of Lysosomal acid glucosylceramidase (Homo sapiens) (P04062 whole entry, looked up): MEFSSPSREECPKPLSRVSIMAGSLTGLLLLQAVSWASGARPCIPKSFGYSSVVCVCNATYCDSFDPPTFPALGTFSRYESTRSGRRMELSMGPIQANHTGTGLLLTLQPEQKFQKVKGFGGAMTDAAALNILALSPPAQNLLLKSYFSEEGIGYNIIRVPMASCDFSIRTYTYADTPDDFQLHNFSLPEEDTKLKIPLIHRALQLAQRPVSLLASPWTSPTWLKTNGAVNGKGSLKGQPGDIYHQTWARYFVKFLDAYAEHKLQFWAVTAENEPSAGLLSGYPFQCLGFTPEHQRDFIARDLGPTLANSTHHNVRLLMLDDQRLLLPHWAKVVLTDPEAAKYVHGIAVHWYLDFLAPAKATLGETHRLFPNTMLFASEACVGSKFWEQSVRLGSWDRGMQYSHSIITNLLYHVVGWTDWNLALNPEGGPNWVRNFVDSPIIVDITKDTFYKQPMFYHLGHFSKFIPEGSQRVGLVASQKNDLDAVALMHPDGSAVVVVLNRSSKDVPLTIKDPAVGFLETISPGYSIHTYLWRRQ
In short: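 Compounds titrated from 0.6 nM upwards against 0.2 nM enzyme in pH 5.9 citric acid/KH2PO4, taurocholate, tween-20; blue fluorogenic substrate 80 uM, 40 min room temperature, stopped and read Ex 365/Em 440 for AC50.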

[2] = AP1 Signaling Pathway (AID 357; active = well fitted curve in either direction with a large enough effect, not every such curve was filed as active;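 note: ME-180 reporter cells stimulated with EGF at its EC50 level; % is set by controls: 0 for no effect and ±100 for the full control effect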); conditions: ME-180 AP-1-bla reporter, EGF-induced, beta-lactamase ratio, 5 h; at 7.69 µM (top of the series) unless noted
In short: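 Read-out was the 460nm/530nm emission ratio (excitation 405nm) after CCF4 loading for 2.5 hours at room temperature. Cells carried an AP-1-driven beta-lactamase reporter, were stimulated with EC50 EGF plus compound for 5 hours, and AC50 values came from titrations.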

[3] = molecular target: Cytochrome P450 1A2 (Homo sapiens) (UniProt P05177); assay: p450-cyp1a2 (AID 410; calls by dose curve; note: potency is the fitted concentration of half-maximal effect); conditions: recombinant CYP1A2, luciferin-ME demethylation, luminescence; series mostly up to 57 µM
Sequence of Cytochrome P450 1A2 (Homo sapiens) (P05177 whole entry, looked up): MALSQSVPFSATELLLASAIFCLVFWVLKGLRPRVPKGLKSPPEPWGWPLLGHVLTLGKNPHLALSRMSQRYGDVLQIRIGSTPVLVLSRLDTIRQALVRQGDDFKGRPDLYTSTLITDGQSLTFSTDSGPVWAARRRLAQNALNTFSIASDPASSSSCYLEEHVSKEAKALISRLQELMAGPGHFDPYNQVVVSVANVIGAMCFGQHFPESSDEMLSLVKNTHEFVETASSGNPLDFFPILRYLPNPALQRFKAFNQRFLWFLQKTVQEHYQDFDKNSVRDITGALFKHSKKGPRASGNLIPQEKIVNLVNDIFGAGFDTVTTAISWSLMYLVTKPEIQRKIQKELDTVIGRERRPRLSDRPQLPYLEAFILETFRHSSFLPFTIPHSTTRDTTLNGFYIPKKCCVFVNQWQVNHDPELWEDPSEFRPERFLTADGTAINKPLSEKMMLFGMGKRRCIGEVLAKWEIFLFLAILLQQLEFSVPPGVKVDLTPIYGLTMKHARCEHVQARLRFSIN
In short: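 Luminescent readout of luciferin formed from Luciferin-ME by human CYP1A2; data normalized against complete inhibition by 57 uM furafylline. Enzyme 20nM, substrate 100uM at Km, 100mM KPO4 buffer, 60 min reaction at room temperature.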

[4] = NFAT Signaling Pathway (AID 444; active = well fitted curve in either direction with a large enough effect, not every such curve was filed as active;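 note: carbachol stimulus at about its EC50 of 1 µM final; % is set by controls: 0 for no effect and ±100 for the full control effect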); conditions: Jurkat NFAT-bla M1, carbachol, beta-lactamase ratio, 5 h; at 7.69 µM (top of the series) unless noted
In short: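 Jurkat cells carrying an NFAT-driven β-lactamase reporter and co-transfected muscarinic M1 receptor were treated with compound plus carbachol (1 uM final, an EC50 level) for 5 h at 37 °C. CCF4 loading followed for 1 h at RT; 460/530 nm ratio gave %activity.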

[5] = Stat Signaling Pathway (AID 446; active = well fitted curve in either direction with a large enough effect, not every such curve was filed as active;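 note: ME-180 cervical cancer cells given 40 pM IL-6 alongside compound; SIE-controlled beta-lactamase reporter measured as 460/530 nm FRET emission ratio; % is set by controls: 0 for no effect and ±100 for the full control effect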); conditions: ME-180 SIE beta-lactamase reporter, IL-6 stimulated, 5 h; at 7.69 µM (top of the series) unless noted
In short: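 ME-180 cells carrying a SIE-driven beta-lactamase reporter are stimulated with 40 pM IL-6 for 5 h at 37C in the presence of compound. The 460/530 nm FRET substrate ratio is read after 2.5 h at RT. Data are normalised to 300 pM IL-6 and to 125 nM JAK inhibitor controls.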

[6] = molecular target: Glucocorticoid receptor (Homo sapiens) (UniProt P04150); assay: GR-GFP Redistribution (AID 450;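 active = compounds whose dose series gives a full or clear partial fitted curve of increased nuclear translocation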; note: potency is the fitted concentration of half-maximal effect); conditions: U2OS GR-GFP nuclear translocation, laser cytometry, 2 h
Sequence of Glucocorticoid receptor (Homo sapiens) (P04150 whole entry, looked up, the tested form may be a part): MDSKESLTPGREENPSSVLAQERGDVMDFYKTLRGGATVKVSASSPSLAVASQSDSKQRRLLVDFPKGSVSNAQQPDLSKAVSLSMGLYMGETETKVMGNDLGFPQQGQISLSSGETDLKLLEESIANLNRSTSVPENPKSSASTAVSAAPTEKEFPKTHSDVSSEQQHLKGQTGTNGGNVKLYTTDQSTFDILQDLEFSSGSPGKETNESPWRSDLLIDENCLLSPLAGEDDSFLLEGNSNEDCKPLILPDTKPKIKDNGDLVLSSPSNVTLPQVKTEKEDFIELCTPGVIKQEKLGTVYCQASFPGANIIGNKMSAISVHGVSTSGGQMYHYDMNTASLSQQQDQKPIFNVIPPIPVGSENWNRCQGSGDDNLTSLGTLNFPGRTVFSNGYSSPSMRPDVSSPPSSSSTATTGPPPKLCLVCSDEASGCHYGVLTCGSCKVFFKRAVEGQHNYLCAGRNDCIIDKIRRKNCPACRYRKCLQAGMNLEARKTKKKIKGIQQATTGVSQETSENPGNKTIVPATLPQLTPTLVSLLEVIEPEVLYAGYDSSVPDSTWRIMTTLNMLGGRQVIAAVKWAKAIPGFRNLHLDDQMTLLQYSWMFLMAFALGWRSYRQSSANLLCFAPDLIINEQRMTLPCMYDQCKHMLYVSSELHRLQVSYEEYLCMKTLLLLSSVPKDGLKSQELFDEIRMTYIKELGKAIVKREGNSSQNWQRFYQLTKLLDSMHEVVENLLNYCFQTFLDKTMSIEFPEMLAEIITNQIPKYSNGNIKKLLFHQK

[7] = molecular target: Glucocorticoid receptor (Homo sapiens) (UniProt P04150); assay: GR-EFC Redistribution (AID 451; calls by dose curve; note: potency is the fitted concentration of half-maximal effect); conditions: CHO-K1 GR-EFC translocation, beta-gal luminescence, 2 h
In short: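 CHO-K1 cells stably expressing nuclear-localized β-gal enzyme acceptor and GR fused C-terminally to the enzyme donor fragment; ligand-driven nuclear translocation restores β-gal by complementation. Compounds titrated up to 46 uM final, 2 h at 37 °C; luminescence read.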

[8] = molecular target: Mitogen-activated protein kinase 10 (Mus musculus) (UniProt Q61831); assay: JNK3 AlphaScreen Assay (AID 530; active = well fitted curve in either direction with a large enough effect, not every such curve was filed as active;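 note: kinase came from lysate of stimulated human HepG2 cells; signal reports phosphorylation of biotinylated GST-cJun 1-79 at Ser73 with 10 µM ATP; % is set by controls: 0 for no effect and ±100 for the full control effect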); conditions: JNK3 lysate, c-Jun phosphorylation; series mostly up to 57.1 µM
In short: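 Inhibitors reduce antibody binding to phosphorylated biotin-cJun, lowering AlphaScreen luminescence. Lysates from HepG2 cells pre-activated by IL-1beta plus TNF-alpha supplied JNK3; compounds were titrated.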

[9] = molecular target: 3',5'-cyclic-AMP phosphodiesterase 4B (Homo sapiens) (UniProt Q07343); assay: qHTS Assay for Inhibitors of PDE-IV (AID 607; active = well fitted activation curve with a large enough effect in the main read-out, with a control signal flat, not every such curve was filed as active; note: % of control where 0% means no effect); conditions: HEK293 ACTOne CNG channel cells, membrane potential fluorescence; series mostly up to 22.9 µM
Sequence of 3',5'-cyclic-AMP phosphodiesterase 4B (Homo sapiens) (Q07343 whole entry, looked up): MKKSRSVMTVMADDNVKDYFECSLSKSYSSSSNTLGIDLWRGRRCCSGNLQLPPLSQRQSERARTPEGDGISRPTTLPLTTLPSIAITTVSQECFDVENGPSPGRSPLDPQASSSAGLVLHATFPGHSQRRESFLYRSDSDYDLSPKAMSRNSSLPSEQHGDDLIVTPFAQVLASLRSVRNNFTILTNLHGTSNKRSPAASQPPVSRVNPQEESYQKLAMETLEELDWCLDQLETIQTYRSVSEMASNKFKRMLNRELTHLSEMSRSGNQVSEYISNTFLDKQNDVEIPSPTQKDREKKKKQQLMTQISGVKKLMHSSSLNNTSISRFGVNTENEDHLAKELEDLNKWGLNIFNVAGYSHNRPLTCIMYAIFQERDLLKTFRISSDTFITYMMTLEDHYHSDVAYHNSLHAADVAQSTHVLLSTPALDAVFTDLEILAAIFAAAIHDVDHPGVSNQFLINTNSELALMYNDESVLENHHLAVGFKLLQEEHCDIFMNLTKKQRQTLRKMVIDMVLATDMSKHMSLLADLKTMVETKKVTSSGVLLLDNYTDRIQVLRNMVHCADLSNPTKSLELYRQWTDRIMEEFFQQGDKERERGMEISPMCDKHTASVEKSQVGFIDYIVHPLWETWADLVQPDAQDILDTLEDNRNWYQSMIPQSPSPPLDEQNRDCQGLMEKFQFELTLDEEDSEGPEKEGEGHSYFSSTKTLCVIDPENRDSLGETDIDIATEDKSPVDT
In short: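 HEK293 ACTOne cells with CNG channel (1000/well), endogenous PDE4; membrane potential dye, compounds up to 22.9 uM final. Fluorescence Ex 535/Em 590; RO 20-1724 (100 uM final) as reference.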

[10] = molecular target: Cytochrome P450 3A4 (Homo sapiens) (UniProt P08684); assay: qHTS Assay for Activators of Cytochrome P450 3A4 (AID 885); conditions: recombinant CYP3A4, Luciferin-PPXE luminescence, 60 min; series mostly up to 57.1 µM; note: nearly all actives have a fitted effect of over 65% in size
Sequence of Cytochrome P450 3A4 (Homo sapiens) (P08684 whole entry, looked up): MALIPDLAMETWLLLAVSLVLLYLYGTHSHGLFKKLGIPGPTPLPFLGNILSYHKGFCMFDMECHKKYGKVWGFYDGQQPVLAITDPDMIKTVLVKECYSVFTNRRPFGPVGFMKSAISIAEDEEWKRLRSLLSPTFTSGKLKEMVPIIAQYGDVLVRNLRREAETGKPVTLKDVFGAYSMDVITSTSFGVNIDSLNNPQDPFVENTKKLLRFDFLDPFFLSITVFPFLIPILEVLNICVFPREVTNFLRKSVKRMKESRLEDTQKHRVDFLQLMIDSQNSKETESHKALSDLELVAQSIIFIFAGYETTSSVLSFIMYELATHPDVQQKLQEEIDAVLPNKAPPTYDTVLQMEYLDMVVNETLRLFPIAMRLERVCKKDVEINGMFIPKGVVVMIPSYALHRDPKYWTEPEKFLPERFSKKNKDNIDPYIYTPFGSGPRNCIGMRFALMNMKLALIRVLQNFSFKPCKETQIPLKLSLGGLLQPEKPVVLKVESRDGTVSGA
In short: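 Human CYP3A4 (20 nM) with Luciferin-PPXE at 25 uM (its KM) in 200 mM KPO4; 10 min compound preincubation, then NADPH regeneration and 60 min reaction at RT. Luciferin read by luminescence; normalized to 57 uM ketoconazole full inhibition.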

[11] = molecular target: Dual specificity protein kinase CLK4 (Homo sapiens) (UniProt Q9HAZ1); assay: qHTS Assay for Inhibitors of CDC-like Kinase 4 (ADP-Glo Assay) (AID 1771); conditions: recombinant CLK4, ADP-Glo luminescence; series mostly up to 80 µM; note: nearly all actives have a fitted effect of over 70% in size; note: potency is the fitted concentration of half-maximal effect
Sequence of Dual specificity protein kinase CLK4 (Homo sapiens) (Q9HAZ1 whole entry, looked up): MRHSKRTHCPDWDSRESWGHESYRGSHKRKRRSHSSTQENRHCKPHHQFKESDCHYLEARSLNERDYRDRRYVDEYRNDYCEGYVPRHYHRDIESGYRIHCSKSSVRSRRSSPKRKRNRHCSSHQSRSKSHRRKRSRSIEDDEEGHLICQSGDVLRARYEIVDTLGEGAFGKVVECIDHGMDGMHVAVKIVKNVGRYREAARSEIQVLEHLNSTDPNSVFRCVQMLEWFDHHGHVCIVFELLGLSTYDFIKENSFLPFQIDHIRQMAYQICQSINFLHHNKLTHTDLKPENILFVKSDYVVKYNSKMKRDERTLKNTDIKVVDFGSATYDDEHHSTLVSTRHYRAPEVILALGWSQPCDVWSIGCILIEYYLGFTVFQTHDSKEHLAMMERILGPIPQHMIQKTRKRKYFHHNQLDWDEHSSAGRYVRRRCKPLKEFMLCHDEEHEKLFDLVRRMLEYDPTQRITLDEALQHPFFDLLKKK
In short: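 Luminescence from ADP-Glo reports ADP produced by 25 nM Clk4 acting on 100 uM RS repeat peptide with 1 uM ATP over 1 hr at room temperature; residual ATP is depleted before ADP is converted to ATP for detection.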

[12] = molecular target: Dual specificity protein kinase CLK4 (Homo sapiens) (UniProt Q9HAZ1); assay: qHTS Assay for Inhibitors of CDC-like Kinase 4 (ADP-FP Assay) (AID 1795); conditions: Transcreener ADP fluorescence polarization; series mostly up to 50 µM; note: nearly all actives have a fitted effect of over 60% in size; note: potency is the fitted concentration of half-maximal effect
In short: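 Recombinant human Clk4 (6.25 nM) phosphorylated RS repeat peptide (100 uM) with 1 uM ATP in Tris pH 7.5/MgCl2/EGTA/DTT/Triton buffer for one hour. ADP was quantified by Transcreener competitive fluorescence polarization against an ADP calibration curve.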

[13] = Counterscreen qHTS for small molecule stabilizers of the endoplasmic reticulum resident proteome: GLuc-NoTag assay (AID 1508627); conditions: Gaussia luciferase NoTag secretion counterscreen, luminescence, thapsigargin 100 nM for final 4 h; series mostly up to 76.4 µM;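 note: SH-SY5Y cells given compound then 100 nM thapsigargin to empty ER calcium; 0% = thapsigargin alone and -100% = DMSO vehicle control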
In short: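 SH-SY5Y cells stably expressing constitutively secreted GLuc (no SERCaMP tag) were pre-incubated 5 h, treated with compound for 19 h, then 100 nM thapsigargin for 4 h at 37C; medium GLuc read by coelenterazine luminescence.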

[14] = Confirmatory qHTS for small molecule stabilizers of the endoplasmic reticulum resident proteome: Secreted ER Calcium Modulated Protein (SERCaMP) assay (AID 1508628); conditions: SERCaMP secreted luciferase ER calcium/proteostasis reporter; series mostly up to 76.3 µM; note: potency is the fitted concentration of half-maximal effect; nearly all actives have a fitted effect of over 40% in size
In short: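 SH-SY5Y cells stably expressing GLuc-SERCaMP, treated 16 h with compound (primary 1.53, 7.67, 38.3 uM; confirmation 11 concentrations, up to 76.6 uM), then 100 nM thapsigargin for 4 h. Secreted Gaussia luciferase in medium read by coelenterazine luminescence.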

[15] = Cell Viability qHTS for small molecule stabilizers of the endoplasmic reticulum resident proteome (AID 1508629); conditions: cell viability counter-screen, 100 nM thapsigargin for final 4 h
[16] = molecular target: Dual specificity protein kinase CLK4 (Homo sapiens) (UniProt Q9HAZ1); assay: qHTS Assay for Inhibitors of CDC-like Kinase 4 (Kinase-Glo Assay) (AID 1770); conditions: recombinant Clk4, Kinase-Glo ATP depletion luminescence; series mostly up to 66.7 µM; note: % is set by controls: 0 for no effect and ±100 for the full control effect; nearly all actives have a fitted effect of over 65% in size
In short: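 Recombinant human Clk4 (25 nM) phosphorylated RS repeat peptide (100 uM) with 1 uM ATP in Tris pH 7.5/MgCl2/EGTA/DTT/Triton buffer for 4.5 h at room temperature. Residual ATP was quantified by Kinase-Glo luciferase luminescence.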

[17] = molecular target: Ubiquitin carboxyl-terminal hydrolase 1 (Homo sapiens) (UniProt O94782); assay: Inhibitors of USP1/UAF1: Pilot qHTS (AID 504865); conditions: purified USP1/UAF1, Ub-rhodamine cleavage fluorescence; series mostly up to 54.9 µM; note: nearly all actives have a fitted effect of over 35% in size; note: potency is the fitted concentration of half-maximal effect
Sequence of Ubiquitin carboxyl-terminal hydrolase 1 (Homo sapiens) (O94782 whole entry, looked up): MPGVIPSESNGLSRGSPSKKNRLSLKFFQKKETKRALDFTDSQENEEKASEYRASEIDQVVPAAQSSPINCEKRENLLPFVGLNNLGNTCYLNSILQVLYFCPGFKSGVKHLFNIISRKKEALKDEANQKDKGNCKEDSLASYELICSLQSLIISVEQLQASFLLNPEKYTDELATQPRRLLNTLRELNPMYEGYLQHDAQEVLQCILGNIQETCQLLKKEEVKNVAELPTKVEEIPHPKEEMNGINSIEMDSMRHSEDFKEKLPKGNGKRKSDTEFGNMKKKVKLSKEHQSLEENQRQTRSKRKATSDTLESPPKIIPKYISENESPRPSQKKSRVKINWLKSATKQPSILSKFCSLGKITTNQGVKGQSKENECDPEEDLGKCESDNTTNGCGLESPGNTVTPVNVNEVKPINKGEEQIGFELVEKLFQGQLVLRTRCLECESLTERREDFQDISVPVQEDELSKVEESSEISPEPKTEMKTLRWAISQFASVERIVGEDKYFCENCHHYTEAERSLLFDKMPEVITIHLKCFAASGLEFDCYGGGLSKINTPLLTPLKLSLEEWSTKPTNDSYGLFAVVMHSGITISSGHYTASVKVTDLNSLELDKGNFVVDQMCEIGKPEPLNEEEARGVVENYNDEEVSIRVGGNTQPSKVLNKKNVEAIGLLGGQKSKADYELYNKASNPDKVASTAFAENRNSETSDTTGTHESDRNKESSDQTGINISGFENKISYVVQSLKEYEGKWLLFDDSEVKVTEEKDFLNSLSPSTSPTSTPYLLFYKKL
In short: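 USP1/UAF1 complex (1nM) preincubated with compound 15 min at room temperature, then Ub-Rho substrate (150nM final) added. Fluorescence read kinetically at 480/540 nm, 6 reads every 60 seconds. Buffer: 50mM HEPES pH 7.8, 0.5mM EDTA, 0.1 mg/ml BSA, 1mM TCEP, 0.01% Tween-20.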

[18] = qHTS Assay for Lipid Storage Modulators (AID 1519; calls by dose curve); conditions: Drosophila S3 cells, BODIPY lipid droplet/cell ratio, laser cytometry, cells loaded with oleic acid; for activity change, negative = inhibition: at 57.5 µM (top of the series)
In short: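 Cells seeded at 5,000 per well were treated with compounds over a concentration series and loaded with oleic acid (400 uM, as added). Lipid droplet fluorescence (488 nm excitation, 500-530 nm channel) was read by laser-scanning cytometry and normalized to 20 uM Triacsin C.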

[19] = qHTS Assay for Identification of Small Molecule Agonists for Hypoxia Response Element Signaling Pathway (AID 914; active = well fitted activation curve with a large enough effect in the signal ratio, with a control signal flat, not every such curve was filed as active; the % refers to the signal ratio; note: % of control where 0% means no effect); conditions: ME-180 (cervical carcinoma) HRE-bla reporter, beta-lactamase ratio, CoCl2, 17 h; activation: stronger effect = higher value
In short: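 HRE-bla ME-180 assay for agonist-like enhancement of an EC50 CoCl2 stimulus: 17 h at 37 degrees Celsius, CCF4 for 2.5 h, ratiometric 460/530 nm signal converted to %Activity and fitted to AC50.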

[20] = measured here: cell count channel max response
[21] = measured here: lipid channel max response

Q: With Fc1ccc(Nc2ccnc(-c3ccccc3C(F)(F)F)n2)cc1 as the compound, how does the Potency [1] read?
A: > 11.4 µM (inactive)

Q: And the activity change, negative = inhibition [2]?
A: -7.91% (inactive)

Q: And the Potency [3]?
A: 2 µM (active)

Q: And the activity change, negative = inhibition [4]?
A: -6.61% (inactive)

Q: What about the activity, negative = inhibition [5] of the same compound?
A: 3.25% (inactive)

Q: What about the Potency [6] of the same compound?
A: > 46 µM (inactive)

Q: What about the Potency [7] of the same compound?
A: > 46 µM (inactive)

Q: And the outcome [8]?
A: inactive

Q: What about the Potency [9] of the same compound?
A: inactive

Q: What about the Potency [10] of the same compound?
A: inactive

Q: What about the Potency [11] of the same compound?
A: inactive

Q: And the Potency [12]?
A: inactive

Q: What about the Potency [13] of the same compound?
A: inactive

Q: What about the Potency [14] of the same compound?
A: 50.1 µM (active)

Q: What about the max response [15] of the same compound?
A: -1.83% (inactive)

Q: Which results are given for Cc1ccccc1-c1nc(N2CCN(C)CC2)c2ccccc2n1?
A: Potency [1]: > 11.4 µM (inactive); activity change, negative = inhibition [2]: 5.49% (inactive); Potency [3]: 3.98 µM (active); activity change, negative = inhibition [4]: 0.11% (inactive); activity, negative = inhibition [5]: 0.381% (inactive); Potency [7]: > 46 µM (inactive); outcome [8]: inactive; Potency [16]: inactive; Potency [11]: inactive; Potency [12]: inactive; Potency [17]: 28.2 µM (active); Potency [13]: inactive; Potency [14]: 20 µM (active)

Q: What does the source list for COc1ccc(CNc2ncnc3ccc(-c4ccccc4OC)cc23)c(OC)c1?
A: Potency [1]: > 11.4 µM (inactive); activity change, negative = inhibition [2]: -4.21% (inactive); Potency [3]: 3.16 µM (active); activity change, negative = inhibition [4]: -17.9% (inactive); activity, negative = inhibition [5]: -2.99% (inactive); Potency [6]: > 46 µM (inactive); Potency [7]: > 46 µM (inactive); outcome [8]: inactive; Potency [10]: inactive; Potency [12]: inactive; Potency [13]: inactive; Potency [14]: 22.4 µM (active)

Q: For CN1CCN(c2nc(-c3ccc4c(c3)OCO4)nc3ccccc23)CC1, which Potency [1] is on record?
A: > 11.4 µM (inactive)

Q: And the activity change, negative = inhibition [2]?
A: 21.8% (inactive)

Q: And the activity, negative = inhibition [5]?
A: -4.65% (inactive)

Q: What about the Potency [6] of the same compound?
A: > 46 µM (inactive)

Q: What about the Potency [7] of the same compound?
A: > 46 µM (inactive)

Q: And the outcome [8]?
A: inactive

Q: What about the activity change, negative = inhibition [18] of the same compound?
A: 8.71% (inactive)

Q: And the max response [18, 20]?
A: 28%

Q: What about the max response [18, 21] of the same compound?
A: 35.9%

Q: And the Potency [11]?
A: 15.8 µM (active)

Q: What about the Potency [12] of the same compound?
A: 14.1 µM (active)

Q: What about the Potency [17] of the same compound?
A: inactive

Q: What about the Potency [13] of the same compound?
A: inactive

Q: And the Potency [14]?
A: 20 µM (active)

Q: For CN1CCN(c2ncncc2-c2ccccc2C(F)(F)F)CC1, which Potency [1] is on record?
A: > 11.4 µM (inactive)

Q: What about the activity change, negative = inhibition [2] of the same compound?
A: 1.62% (inactive)

Q: What about the Potency [3] of the same compound?
A: 31.6 µM (active)

Q: And the activity, negative = inhibition [5]?
A: 0.819% (inactive)

Q: What about the Potency [6] of the same compound?
A: > 46 µM (inactive)

Q: And the Potency [7]?
A: > 46 µM (inactive)

Q: And the outcome [8]?
A: inactive

Q: And the Potency [9]?
A: inactive

Q: And the activation [19]?
A: 5.49% (inactive)

Q: What about the activity change, negative = inhibition [18] of the same compound?
A: 6.69% (inactive)

Q: And the max response [18, 20]?
A: 25.9%

Q: What about the max response [18, 21] of the same compound?
A: 29.8%

Q: And the Potency [16]?
A: inactive

Q: And the Potency [11]?
A: inactive

Q: And the Potency [12]?
A: inactive

Q: And the Potency [17]?
A: inactive

Q: What about the Potency [13] of the same compound?
A: inactive

Q: What about the max response [15] of the same compound?
A: 18.7% (inactive)
